Source: PubChem
This is a sample that favours compounds with a hit; in the whole collection about 8% have one here.
PostGolgi ctrl = inhibits growth of the yeast control strain; inhibition, % at 10 µM; 5% of 98,000 active; efflux-deficient yeast background strain, growth absorbance A615, 16 h
PTK2B oligo ant = antagonists of human Pyk2 oligomerization; Q293 cells, Pyk2 FERM NanoBiT luminescence; hits give low values; Q14289; z-score (the deposit names both 25 µM and 10 µM); 0.83% of 99,000 active; AID 1347419;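 active = Z-score of -3 or lower, scaled per plate to the spread of control and sample wells; inactive = z-score above -3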;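 also: negative z-score means lost luminescence so less FERM oligomerization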
Cav3 T inh = human Cav3.2 channel inhibition, primary screen. Cav3.2-expressing cells, Fluo-4 calcium fluorescence FDSS; hits give low values. O95180. 4% of 100,000 active. B-score at 10 µM;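 active = single-dose well whose peak fluorescence ratio is a statistical outlier from its plate by either plate-standardised score or position-corrected B-score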
PostGolgi yeast = growth inhibition of a yeast mutant, post-Golgi transport screen; AID 739; post-Golgi transport phenotypic cell assay; 0.9% of 98,000 active; inhibition, % at 10 µM;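 also: yeast cells grown in 1536-well plates; yeast grown about 18 h at 30C before absorbance read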
An asterisk follows results filed as active; nt = no result shown. Rule as the data show it, unless noted: active = inhibition above about 30%; inactive = the rest.

SMILES | PostGolgi ctrl | PTK2B oligo ant | Cav3 T inh | PostGolgi yeast
Cc1ccc(C2C(C#N)=C(N)Oc3cc4c(cc32)OCO4)cc1 (stereo not given) | 14.4 | -0.52 | -4.38* | -4.5
O=C(CN1CCN(c2ccccc2)CC1)Nc1cccc(C(F)(F)F)c1 | 0.7 | -0.15 | 1.01 | -13.4
O=C(CSc1ncccc1-c1nc2ccccc2[nH]1)NCc1ccco1 | 13.0 | 0.6 | 0.469 | 33.9*
O=C(NCc1ccco1)c1cc(-c2cccnc2)nc2ccccc12 | 8.8 | 0.08 | 0.188 | 2.1
CCOc1ccc(-c2nnc(NC(=O)c3ccc(OCC(C)C)c(OC)c3)o2)cc1 | 3.9 | -0.14 | -4.19* | 17.8
c1ccc(OCCSc2nnnn2-c2ccccc2)cc1 | 7.6 | -2.4 | -5.96* | 1.4
CSc1ncccc1C(=O)OCc1ccccc1F | 35.9* | 1.24 | -2.16 | -4.5
Cc1ccccc1Cn1ccc(NC(=O)CCSc2nc(-c3ccco3)cc(C(F)(F)F)n2)n1 | 53.5* | -0.96 | nt | 9.9
COc1ccc(S(=O)(=O)N2CCCC2C(=O)Nc2ccc(C)cc2)cc1 (stereo not given) | 3.9 | -0.27 | 0.348 | -6.2
CC1Cc2ccccc2N1C(=O)CSc1nnc(CNc2ccccc2)o1 (stereo not given) | 36.9* | 0.05 | 0.852 | -0.3
Cn1c(NCc2ccco2)nc2c1c(=O)n(Cc1ccc(Br)cc1)c(=O)n2C | 32.1* | -1.33 | -1.39 | -5.6
O=C1C=C(NCc2ccc(Cl)c(Cl)c2)C2(CCCCC2)O1 | 11.9 | -1.7 | -3.16 | 1.6
c1ccc(C(Cc2nc(-c3ccncc3)no2)c2ccccc2)cc1 | 34.8* | -1.05 | nt | -4.8
CCC(C)Sc1nc2c(c(=O)[nH]c(=O)n2C)n1Cc1ccc(Cl)cc1 (stereo not given) | 46.3* | -1 | -2.85 | 5.7
COc1cc(C(=O)Nc2nnc(-c3sccc3C)s2)cc(OC)c1OC | 35.6* | 2.47 | -1.51 | -0.5
CN(C(=O)c1ccccc1Cl)C1CCCCC1 | 17.9 | 0 | -1.01 | -4.0
Cc1cccc(NC(=O)N2CCN(Cc3ccccc3)CC2)c1 | nt | -0.25 | 0.0528 | nt
O=C(Nc1nnc(-c2cccs2)o1)c1ccco1 | 7.4 | nt | -0.24 | 2.0
Cc1ccc(-n2c(=O)[nH]cc(C(=O)Nc3ccc4c(c3)OCO4)c2=O)cc1C | nt | nt | 0.000833 | nt
CCc1ccc(NC(=O)CSc2nc3cc(C(=O)OC)ccc3c(=O)n2Cc2ccco2)cc1 | -1.8 | -0.68 | -0.0861 | -7.7
CCCCCCCCNC(=O)C(CCC(=O)OCc1ccccc1)NC(C)=O (stereo not given) | 0.9 | 0.85 | -3.31 | -6.8
Cc1cccc(N(C)c2cc(C)nc3nc(C)nn23)c1 | 1.1 | nt | 0.589 | 5.5
O=C(O)CCc1nc(-c2ccccc2)no1 | 1.0 | 0.94 | -0.56 | 3.6
CCN(CC)c1ccc2cc(-c3nc4ccccc4[nH]3)c(=O)oc2c1 | 4.4 | -2.28 | -7.29* | -0.5
O=C(CSc1nnc(CNc2ccccc2)o1)N1CCCc2ccccc21 | -5.0 | 1.48 | nt | 9.4
SMILES | PostGolgi ctrl | PTK2B oligo ant | Cav3 T inh | PostGolgi yeast
O=C(CN1CCC(C(O)(c2ccccc2)c2ccccc2)CC1)Nc1cc(Cl)ccc1Cl | 37.1* | 0.17 | -0.119 | 7.6
CC(C)n1c(NCc2cc(Cl)ccc2O)nc2ccccc21 | 3.0 | nt | 1.27 | -7.1
CC1(OC(=O)C2CCCC2)C(=O)C=C2C=C(c3ccsc3)N(CCc3c[nH]c4ccccc34)C=C2C1=O (stereo not given) | nt | nt | 0.56 | nt
CCCCn1c(-c2csc3ccccc23)n[nH]c1=S | 11.0 | -0.03 | nt | -8.0
O=C(Nc1nc2ccccc2s1)C1CCCN1S(=O)(=O)c1ccc(Cl)cc1 (stereo not given) | 67.9* | -1.71 | -5.29* | -0.3
CCOC(=O)Cc1csc(NC(=O)COc2ccccc2OCC)n1 | 6.3 | 0.08 | -0.623 | 17.6
O=C(NCc1ccccc1)c1onc(CSc2ccccn2)c1C(=O)NCc1ccccc1 | nt | nt | -1.6 | nt
Cc1cc(C(=O)N[C@@H](c2ccccc2)[C@]2(C)C[C@H]2[C@@H](C)C(=O)Nc2ccc3ccccc3c2)no1 | nt | nt | -4.57* | nt
COC(=O)CCSCC(=O)Nc1cc(C)on1 | 3.1 | -0.26 | -0.0414 | -7.2
COC(=O)C1=C(N)Oc2cc(C)n(Cc3cccnc3)c(=O)c2C1c1cccc(OC)c1OC (stereo not given) | 7.0 | 0.01 | 1.72 | -0.5
